Pf growth 96h = inhibits malaria parasite growth, 96 h; P. falciparum luciferase reporter growth, 96 h; Potency, µM (top dose mostly 28.7 µM), without a hit: top-dose activity change, negative = inhibition, most hits filed as inhibitors; 6.9% of 320,000 active; AID 504834; active means well fitted inhibition curve with a large enough effect; inconclusive means small, poorly fitted or top-dose-only effect, or another doubt; inactive means no such curve, though single readings can be large or run the other way; further: potency means the concentration at half of the fitted maximal effect; on the % scale 0 is the no-effect control and ±100 the full control effect
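Readout is luminescence from an integrated firefly luciferase in P. falciparum. Red cells, 2% hematocrit and 0.05% parasitemia final, were cultured with compound through two parasite generations (96 hours) at 37 C, 5% CO2.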
Pf growth 48h = P. falciparum growth inhibition at 48 hours (one generation); P. falciparum luciferase growth in erythrocytes, 48 h; Potency, µM (series often up to 28.7 µM), inactives show at the highest dose activity change, negative = inhibition, usual class: inhibitors; 5.9% of 310,000 active; active means well fitted inhibition curve with a large enough effect; inconclusive means small, poorly fitted or top-dose-only effect, or another doubt; inactive means no such curve, though single readings can be large or run the other way; further: potency means the concentration at half of the fitted maximal effect; on the % scale 0 is the no-effect control and ±100 the full control effect
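A one-generation exposure of luciferase-tagged malaria parasites in RPMI 1640/Albumax erythrocyte culture, 37 C and 5% CO2. Inhibition is inferred from decreased luminescence after adding detection reagent.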
Shiga inhibitor = blocks Shiga toxin action in Vero cells; 9.2% of 290,000 active; inhibition, % at 38.7 µM; Vero cells, Shiga toxin protein synthesis inhibition reporter; in the data active means inhibition mostly above about 28%, no sharp cut-off; inactive means mostly below about 43%; further: 0% is about no effect
Cycloheximide cs = counter-screen hit for Shiga toxin inhibitors, cycloheximide; cell reporter, cycloheximide protein synthesis inhibition counterscreen; max response, %; 12% of 300,000 active; in the data active means max response mostly above about 13%, no sharp cut-off; inactive means mostly below about 14%; further: read at 38.3 µM for the half of the compounds with a filed dose; 0% is about no effect
NS1 function inh = blocks influenza NS1 protein function; Potency, µM (top dose mostly 46.1 µM), for inactives: at the highest dose activity, positive = more growth; AID 2326; 0.4% of 270,000 active; further: potency means the concentration at half of the fitted maximal effect; actives are rising curves; nearly all actives have a fitted effect of over 50% in size
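Read-out: OD600 growth recovery of NS1-expressing budding yeast. Cells grown overnight at 30C in -URA glucose medium, washed, resuspended and diluted 1:100 in 2% galactose assay medium, pH 6.0. Same strain lacking NS1 served as positive control.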
SARS PLpro yeast = inhibitors of SARS-CoV papain-like protease in yeast; S. cerevisiae expressing SARS-CoV PLpro, growth rescue; Potency, µM (highest dose often 32.9 µM), for the others: at the highest dose activity, positive = growth rescue, most hits filed as activators; 0.19% of 330,000 active; further: potency means the concentration at half of the fitted maximal effect; 0% is about no effect; nearly all actives have a fitted effect of over 55% in size
Numbers without * were called inactive; i = inactive; ? = inconclusive; . = not tested or not shown; + = active, no number; [ ] = another dose, or the depositor's remark. Most compounds without a hit are left out; they make up all but 21% or so of the library. Unless noted, the call rests on the fitted dose curve.

SMILES	Pf growth 96h	Pf growth 48h	Shiga inhibitor	Cycloheximide cs	NS1 function inh	SARS PLpro yeast
COc1ccccc1NC(=O)Cc1noc(CSc2nnc(C)n2C)n1	?	?	16	-2	13%	2%
Cc1ccc(O)c(C(CC(=O)NC(C)C)c2ccccc2)c1 (stereo not given)	13µM*	-19%	-10	-2	-2%	0%
CCOc1ccc(NC(=S)N(CCc2c(C)[nH]c3ccc(C)cc23)Cc2cccnc2)cc1	3.7µM*	?	-3	-3	10%	-8%
Fc1ccc(CN2CCCCCCC2)cc1	12%	.	-18	2	3%	4%
O=C(Nc1ccc(SC(F)(F)F)cc1)c1ccccn1	i	i	113*	30*	-20%	-3%
Cc1cc(C)n(-c2c(F)c(F)c(CO)c(F)c2F)n1	5%	0%	-11	-3	7%	.
CC(=O)c1cccc(CN2CCC(C(=O)Nc3cccc(-c4ccn[nH]4)c3)CC2)c1	31%	?	-6	2	-2%	8%
C[C@@]12C(=O)Nc3cc(Cl)ccc3C(=O)N1[C@H]1c3cc(Br)ccc3OC[C@@H]1[C@@H]2c1ccccc1	9.3µM*	9.3µM*	.	.	.	1%
Cn1ccnc1SCC(=O)Nc1sccc1C#N	63%	18%	14	11*	0%	-7%
O=C(CSc1nnc2sc3ccccc3n12)c1ccco1	2%	62%	100*	40*	-5%	-6%
COc1ccc2ccccc2c1/C=N/NC(=O)c1cccc(Br)c1	54%	6%	13	5	-2%	-24%
Cc1ccc(C(=O)OCc2cn3ccccc3n2)cc1	31%	71%	15	15*	-6%	-8%
NC(=O)c1ccc(NC(=O)COC(=O)c2ccc3ccccc3n2)cc1	.	.	.	.	.	-2%
Cc1ccc(NC2(c3nnnn3-c3c(C)cccc3C)CCCCC2)cc1	?	13µM*	-14	-1	20%	-88%
COc1ccc(C(C)(C)C)cc1NC(=O)CN1C(=O)C(=O)N(Cc2ccco2)C1=O	?	?	.	.	.	-7%
COC(=O)c1cn[nH]c1NC(=S)Nc1ccc(C)cc1Cl	i	121%	74*	27*	-9%	-6%
CC(C)(C)CN1CCNC(=O)C1CC(=O)NCCc1cnn(-c2ccccc2)c1 (stereo not given)	1%	0%	6	12*	8%	-2%
O=C(Nc1ccc(-c2nc3ccccc3[nH]2)cc1)c1ccc(N2C(=O)CCC2=O)cc1	-22%	-12%	-7	-4	28%	-13%
COc1ccc(C(=O)NN=C2CCCC2)cc1	9.3µM*	-1%	8	+	6%	-5%
O=C1c2ccccc2C(=O)N1CCCOc1ccccc1	.	53%	90*	39*	-13%	-7%
COc1cc2c(cc1OC)C(c1cc(Br)ccc1F)N(C(=O)CCl)CC2 (stereo not given)	?	8.3µM*	-11	3	-10%	-1%
COc1ccc(CC(=O)N2CCN(c3ccccc3)CC2)cc1	10%	-11%	-5	9	1%	0%
CCOC(=O)c1c(NCCN(C)C)c2ccccc2[nH]c1=O	98%	57%	-9	-1	4%	1%
CN(C)CCCN(C(=O)c1cc2ccccc2oc1=O)c1nc2ccc(F)cc2s1	-14%	21%	20	13*	1%	19%
CSCCC(NS(=O)(=O)c1ccc2c(c1)OCCO2)C(=O)N(C)Cc1ccc(F)cc1 (stereo not given)	?	?	.	.	.	-2%
SMILES	Pf growth 96h	Pf growth 48h	Shiga inhibitor	Cycloheximide cs	NS1 function inh	SARS PLpro yeast
O=C(CN1C(=O)S/C(=C/c2cc(Br)cs2)C1=O)N1CCOCC1	5%	14%	-4	0	-5%	-3%
Cc1oc(CC(C)C)c(CN)c1C(=O)O	5%	.	-6	-2	3%	3%
COc1cccc(CNc2cccc(C(F)(F)F)c2)c1O	?	-4%	10	7	.	-8%
O=[N+]([O-])c1ccccc1Oc1ccccc1Cl	-20%	?	20	15*	?	5%
COC(=O)c1cc2c(s1)-c1ccc(OC)cc1CC2	59%	176%	115*	55*	-8%	-3%
Cc1ccc(CN2CC(C(=O)Nc3ccc(F)c([N+](=O)[O-])c3)CC2=O)cc1 (stereo not given)	-1%	-22%	-9	5	-2%	0%
Cc1ccc(-c2ccnc3nc(-n4cccc4)nn23)o1	-33%	?	19	10	.	1%
CCOc1ccc(Nc2ccc(C(=O)O)cc2[N+](=O)[O-])cc1	?	-1%[0.00184 µM]	-6	1	-61%	-4%
COc1cccc(-c2ccc(NC(=O)C3CCCN(CCCn4nc(C)cc4C)C3)cc2)c1 (stereo not given)	-26%	?	-2	7	-4%	-3%
COc1ccc(NC(=O)CSCC(=O)N2c3ccccc3CCc3ccccc32)cc1	?	?	-13	1	2%	-19%
CCOc1ccc(Nc2ncnc3c2cnn3-c2ccccc2)cc1	-5%	43%	3	-3	-39%	2%
COc1ccc(/C=N/NC(=O)c2ccc(Br)cc2)c(OC)c1	?	?	47	23*	.	-2%
C/C(=N/NC(=O)c1ccc2nc[nH]c2c1)c1cccs1	134%	149%	55*	39*	-8%	-1%
Cc1ccc(OCCC(=O)OCC(=O)N2c3ccccc3CC2C)cc1 (stereo not given)	0%	?	12	-4	-53%	.
COc1ccccc1N1CCN(/N=C/C=C\c2ccco2)CC1	281%	198%	53*	41*	-7%	-8%
CN(C)C(=S)Nc1ccc(Cc2ccncc2)cc1	254%	-4%	-17	5	-5%	-1%
N#Cc1ccsc1NC(=O)CSc1ncn[nH]1	35%	23%	-4	3	8%	2%
CC(=O)Nc1ccc(S(=O)(=O)Oc2ccc(/C=N/NC(=O)c3ccc(Cl)cc3)cc2)cc1	?	13µM*	15	2	-3%	2%
CC(C)(C)[C@H]1COC(=O)[C@H](NC(=O)OCC2c3ccccc3-c3ccccc32)C/C=C\C[C@@H](CC(=O)N[C@@H](CO)Cc2ccccc2)C(=O)N1	.	.	.	.	.	-13%
CC1Cc2ccccc2N1CC(=O)Nc1ccc(S(=O)(=O)N(C)C)cc1 (stereo not given)	?	?	-6	-1	6%	-2%
COC(=O)c1sccc1NC(=O)Nc1ccccc1Cl	?	14%	-11	-2	-27%	-4%
COc1cc(NS(=O)(=O)c2ccc3c(c2)C(C)(C)C(=O)N3C)cc(OC)c1	-2%	-5%	-2	-1	8%	-2%

Screening data from PubChem BioAssay.
